Calls of active or inactive are those of the source.

Data on four compounds can be found in PubChem BioAssay.

Assay [1] concerns Wnt5a (protein binding on small-molecule microarray). The assay can be described thus: Wnt5a binders on small-molecule microarray, primary screen, biophysical, 635/667 nm fluorescence (AID 1142).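 Also: fluorescence read at 667 nm with signal to noise per printed feature.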 Conditions: 635 nm fluorescence, higher = more signal.
Assay [2] is described as follows: cell viability in Huh7 cells, primary screen, cytotoxicity control for HCV replication inhibitor project, CellTiter-Glo luminescence, basal, 48 h (AID 1143).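 Also: Huh7 hepatoma cells carrying a hepatitis C replication reporter with no stimulus; test concentration not given here.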 The note with it: Huh7 HCV replicon, higher = more signal, called active from +8 up or from −8 down. (In general: In ATP-based viability assays light output follows the ATP content of the culture.)
Assay [3] is described as follows: CREB reporter modulators without forskolin, primary screen, cell-based, PC12, CRE-LacZ reporter, unstimulated (AID 1145). Conditions: no forskolin, luminescence, 4.5 h, higher = more signal, called active from +8 up or from −8 down.
Assay [4] in a line: CREB reporter modulators under forskolin, primary screen, cell-based, PC12, CRE-LacZ reporter, forskolin-stimulated (AID 1146).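 Also: PC12 cells with 6xCRE LacZ reporter stimulated by forskolin 10 µM; beta-galactosidase reporter signal reflecting CREB driven transcription.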 Conditions: luminescence, 4.5 h, higher = more signal, called active from +8 up or from −8 down.
In assay [5] the target is Streptavidin (Streptomyces avidinii) (UniProt P22629). Nature of the assay: streptavidin binders on small-molecule microarray, primary screen, artefact control for SMM compound annotation, biophysical, 635/667 nm fluorescence (AID 1147).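 Also: signal reflects streptavidin binding to arrayed compounds as a control protein.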 The note with it: streptavidin binding, higher = more signal.
Chain of Streptavidin (Streptomyces avidinii) (P22629 whole entry, looked up): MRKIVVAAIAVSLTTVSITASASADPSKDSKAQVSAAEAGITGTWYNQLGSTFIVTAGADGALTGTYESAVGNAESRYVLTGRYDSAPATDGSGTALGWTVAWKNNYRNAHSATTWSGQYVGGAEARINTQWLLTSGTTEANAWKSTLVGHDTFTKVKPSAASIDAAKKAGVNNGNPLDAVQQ
Assay [6] can be described thus: small-molecule binders of probe aInhba, primary screen, biochemical, small-molecule microarray, 635/667 nm fluorescence (AID 1148).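 Also: score merges 667nm spot fluorescence with signal-to-noise for antibody binding to printed compounds.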 The note with it: higher = more signal.
Assay [7] addresses Torsin-1A (Homo sapiens) (UniProt O14656). The assay can be described thus: torsin A binders from cell lysate, primary screen, small-molecule microarray, wild-type, 635/667 nm (AID 1149). The note with it: COS7 hTOR1A-WT lysate, 635 nm fluorescence, higher = more signal.
The target is the same in assay [8]. Nature of the assay: small-molecule binders of mutant TOR1A in lysate, primary screen, cell lysate, small-molecule microarray, COS7 lysate, 635/667 nm fluorescence (AID 1150).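 Also: score pools 667 nm emission and signal to noise measuring lysate protein binding.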 Conditions: COS7 hTOR1A mutant lysate, 635 nm fluorescence, higher = more signal.
In assay [9] the test system is Sonic hedgehog protein (Shh). The assay can be described thus: small-molecule binders of Shh protein, primary screen, biochemical, small-molecule microarray, 635/667 nm fluorescence (AID 1151).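 Also: Shh protein binding to compounds spotted on small-molecule microarray slides; score combines spot fluorescence intensity with signal-to-noise across triplicate slides.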 The note with it: small-molecule microarray binding, 635 nm fluorescence; higher = more signal.
Assay [10] is described as follows: E. coli DRC41 culture turbidity changes, primary screen, E. coli filamentation inducer project, strain DRC41, OD650, 48 h (AID 1152).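 Also: E. coli MC1000 strain DRC41 lacking acrAB efflux pump and sulA.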 Conditions: E. coli DRC41 (acrAB sulA), higher = more signal, called active from +8 up or from −8 down.
A short description of assay [11]: small-molecule binders of probe aLefty1, primary screen, biochemical, small-molecule microarray, 635/667 nm fluorescence (AID 1153).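 Also: score merges spot fluorescence with signal-to-noise ratio from the scanned slide images.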 The note with it: higher = more signal.
Assay [12] can be described thus: PSAC antagonists in infected red cells, primary screen, cell-based, P. falciparum Indochina, OD700, 1 h (AID 1154). Conditions: P. falciparum Indochina infected RBC osmotic lysis, higher = more signal, called active from +8 up or from −8 down.
Assay [13] in a line: PSAC antagonists in infected red cells, primary screen, cell-based, P. falciparum Indochina, OD700, 2 h (AID 1155).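 Also: lysis reports solute entry through the parasite surface anion channel PSAC; channel blockers reduce lysis of infected cells.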 Conditions: P. falciparum Indochina infected erythrocytes, osmotic lysis OD700; higher = more signal, called active from +8 up or from −8 down.
A short description of assay [14]: osmotic lysis modulators in infected erythrocytes, primary screen, PSAC antagonist project, cell-based, P. falciparum Indochina, OD700, 3 h (AID 1156). The note with it: higher = more signal, called active from +8 up or from −8 down.
Assay [15] is described as follows: PSAC antagonists in infected red cells, primary screen, cell-based, P. falciparum Indochina, OD700, 18 h (AID 1157). The note with it: P. falciparum Indochina infected erythrocytes, osmotic lysis OD700, 18 h; higher = more signal, called active from +8 up or from −8 down.
Assay [16] in a line: modulators of S6 phosphorylation in cells, primary screen, cell-based, A549, cytoblot, luminescence, serum-stimulated (AID 1158).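 Also: serum-stimulated A549 lung adenocarcinoma cells; signal is phosphorylated S6 detected by cytoblot immunostaining with HRP secondary.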 The note with it: A549 phospho-S6 cytoblot, 5 h, higher = more signal.
Assay [17] deals with NADPH oxidase 2 (Homo sapiens) (UniProt P04839). Nature of the assay: NOX2-dependent H2O2 signal modulators, primary screen, NOX inhibitor project, cell-based, HEK293-NOX2, PMA-stimulated, Amplex Red fluorescence (AID 1159). Also: test concentration not given here. The note with it: 45 min, higher = more signal, called active from +8 up or from −8 down.
Chain of NADPH oxidase 2 (Homo sapiens) (P04839 whole entry, looked up): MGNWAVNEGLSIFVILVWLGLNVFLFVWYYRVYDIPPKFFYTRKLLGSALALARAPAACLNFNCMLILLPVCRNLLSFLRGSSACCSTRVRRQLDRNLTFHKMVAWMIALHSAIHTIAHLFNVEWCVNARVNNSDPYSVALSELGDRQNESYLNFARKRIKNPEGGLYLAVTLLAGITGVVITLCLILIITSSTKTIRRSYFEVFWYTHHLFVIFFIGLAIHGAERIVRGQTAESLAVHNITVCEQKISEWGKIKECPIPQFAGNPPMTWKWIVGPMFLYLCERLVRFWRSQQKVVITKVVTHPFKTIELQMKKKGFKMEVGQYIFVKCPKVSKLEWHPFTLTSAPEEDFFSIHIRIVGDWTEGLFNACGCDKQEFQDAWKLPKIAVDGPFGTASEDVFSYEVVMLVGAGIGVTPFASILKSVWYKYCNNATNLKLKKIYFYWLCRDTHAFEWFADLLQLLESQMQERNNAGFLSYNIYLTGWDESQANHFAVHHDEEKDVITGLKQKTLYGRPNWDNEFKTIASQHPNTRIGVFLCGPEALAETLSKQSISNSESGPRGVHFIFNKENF
Assay [18] addresses NADPH oxidase 4 (Homo sapiens) (UniProt Q9NPH5). Nature of the assay: NOX4-dependent H2O2 signal modulators, primary screen, NOX inhibitor project, cell-based, HEK293-NOX4, tetracycline-induced, Amplex Red fluorescence (AID 1160). The note with it: 45 min, higher = more signal, called active from +8 up or from −8 down.
The target in assay [19] is NADPH oxidase 5 (Homo sapiens) (UniProt Q96PH1). Nature of the assay: NOX5-dependent H2O2 signal modulators, primary screen, NOX inhibitor project, cell-based, HEK293-NOX5, Amplex Red fluorescence (AID 1161). Conditions: HEK293-NOX5, ionomycin, 45 min, higher = more signal.
Chain of NADPH oxidase 5 (Homo sapiens) (Q96PH1 whole entry, looked up): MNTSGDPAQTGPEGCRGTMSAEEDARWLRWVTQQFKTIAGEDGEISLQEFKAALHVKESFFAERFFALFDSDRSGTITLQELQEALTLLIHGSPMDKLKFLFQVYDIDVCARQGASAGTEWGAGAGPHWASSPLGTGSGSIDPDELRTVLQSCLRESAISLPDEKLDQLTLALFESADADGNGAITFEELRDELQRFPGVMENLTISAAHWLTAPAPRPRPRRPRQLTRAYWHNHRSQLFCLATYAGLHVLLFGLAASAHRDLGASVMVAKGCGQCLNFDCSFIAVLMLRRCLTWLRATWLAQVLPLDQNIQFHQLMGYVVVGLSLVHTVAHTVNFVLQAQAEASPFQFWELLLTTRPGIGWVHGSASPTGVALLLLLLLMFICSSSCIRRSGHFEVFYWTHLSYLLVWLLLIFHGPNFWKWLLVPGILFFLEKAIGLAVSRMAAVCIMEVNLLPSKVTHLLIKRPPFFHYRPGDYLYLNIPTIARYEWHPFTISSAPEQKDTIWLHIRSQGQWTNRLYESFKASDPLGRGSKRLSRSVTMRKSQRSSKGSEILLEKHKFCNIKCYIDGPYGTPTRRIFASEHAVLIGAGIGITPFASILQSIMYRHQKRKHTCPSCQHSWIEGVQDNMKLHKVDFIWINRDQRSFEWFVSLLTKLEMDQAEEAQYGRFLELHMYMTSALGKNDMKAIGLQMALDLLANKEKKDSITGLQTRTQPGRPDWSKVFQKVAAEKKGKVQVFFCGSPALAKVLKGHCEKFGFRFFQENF
Assay [20] is described as follows: A549 cell viability effects, profiling panel, calcein-AM fluorescence, 48 h, basal (AID 1162). Also: test concentration not given here. The note with it: higher = more signal.

Chain of NADPH oxidase 4 (Homo sapiens) (Q9NPH5 whole entry, looked up): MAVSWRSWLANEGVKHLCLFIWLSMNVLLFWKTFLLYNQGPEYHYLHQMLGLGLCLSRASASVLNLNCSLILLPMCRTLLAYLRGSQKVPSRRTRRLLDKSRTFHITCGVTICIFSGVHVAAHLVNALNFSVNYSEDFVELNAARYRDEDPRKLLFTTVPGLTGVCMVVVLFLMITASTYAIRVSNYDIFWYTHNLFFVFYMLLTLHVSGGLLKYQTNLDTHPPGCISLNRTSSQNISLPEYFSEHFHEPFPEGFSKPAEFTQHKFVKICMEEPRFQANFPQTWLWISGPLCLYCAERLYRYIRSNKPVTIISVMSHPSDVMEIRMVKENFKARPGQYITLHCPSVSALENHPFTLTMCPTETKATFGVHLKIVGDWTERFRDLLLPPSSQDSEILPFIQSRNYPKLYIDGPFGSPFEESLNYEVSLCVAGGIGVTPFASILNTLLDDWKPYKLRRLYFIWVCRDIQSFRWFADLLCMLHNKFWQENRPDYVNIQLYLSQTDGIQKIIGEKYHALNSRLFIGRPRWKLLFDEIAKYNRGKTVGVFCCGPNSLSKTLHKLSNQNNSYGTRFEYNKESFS
Chain of Torsin-1A (Homo sapiens) (O14656 whole entry, looked up): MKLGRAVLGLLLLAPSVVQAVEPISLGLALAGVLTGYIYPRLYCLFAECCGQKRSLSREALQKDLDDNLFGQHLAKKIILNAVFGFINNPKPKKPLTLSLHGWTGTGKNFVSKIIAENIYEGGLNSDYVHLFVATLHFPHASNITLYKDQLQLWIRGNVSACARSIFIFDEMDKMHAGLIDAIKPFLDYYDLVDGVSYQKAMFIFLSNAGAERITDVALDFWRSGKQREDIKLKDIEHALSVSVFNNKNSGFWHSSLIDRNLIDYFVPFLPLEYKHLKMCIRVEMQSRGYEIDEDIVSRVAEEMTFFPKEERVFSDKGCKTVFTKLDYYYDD

As for `CC(C)(C)OC(=O)CC[C@@]12N=C(c3ccc(OCCCO)cc3)O[C@@H]1c1ccccc1N(Cc1ccccc1)C2=O`, the composite z-score was 0.215 in assay [1]; -0.0873 in assay [5]; 0.222 in [6]; 0.488 in [7]; 0.516 in assay [8]; 0.657 in [9]. Further, the composite z-score in assay [11] turned out to be 0.659. The z-score in [2] is -4.37 (inactive); in assay [3], 1.6 (inactive); in assay [4], -1.25 (inactive); in assay [10], 0.94 (inactive); in assay [12], 28.5 (active); in [13] it was 29 (active). Moreover, the z-score in assay [14] is 3.86 (inactive); in assay [15], 2.24 (inactive); in assay [16], 0.497; in [17] it was 1.56 (inactive); in [18], -0.266 (inactive); in assay [19], -1.38. Further, the z-score in assay [20] is -0.236.

On to `COC(=O)C1=CC(c2ccc(CO)cc2)=CC(C2CC2)N(C)C=C1C(=O)OC` (stereo not given), for which the composite z-score in [1] was 0.138; in assay [5] it was 0.226; in [6], 0.203; in assay [7] it was -0.017; in assay [8] it was 1.04; in assay [9] it was -0.154. Moreover, in assay [11], the composite z-score came to 0.223. Besides, the z-score in assay [2] is -3.85 (inactive); in assay [3] it was -0.195 (inactive); in [4], -1.75 (inactive); in assay [10] it was 2.75 (inactive); in assay [12], 7.02 (inactive); in assay [13], 0.548 (inactive). Besides, the z-score in assay [14] is -2.7 (inactive); in [15], -0.382 (inactive); in assay [16], 3.99; in assay [17], -1.7 (inactive); in assay [18], -0.0178 (inactive); in assay [19], -1.69. Moreover, in assay [20], the z-score was 0.981.

Consider `C=CCN1C(=O)[C@@]2(O[C@@H](CCO)[C@H]([Si](C)(C)c3ccc(OC)cc3)[C@H]2C)c2cc(N(C=O)c3ccccc3)ccc21`, for which the composite z-score was 0.125 in assay [1]; -0.387 in assay [5]; -0.0044 in [6]; 0.0589 in assay [7]; 0.0237 in assay [8]; 0.207 in [9]. This compound also yielded a composite z-score in [11] of -0.16. Also, the z-score is -7.99 (inactive) in [2]; 16.9 (active) in assay [3]; -4.02 (inactive) in assay [4]; 1.55 (inactive) in assay [10]; 24 (active) in assay [12]; 7.57 (inactive) in assay [13]. The z-score in assay [14] is -0.599 (inactive); in [15], 0.279 (inactive); in [16], 0.183; in [17], -0.477 (inactive); in assay [18], 0.638 (inactive); in assay [19] it was -0.174. Besides, in assay [20], the z-score is -3.16.

For the compound `C=C(COC)/C(=C/C[C@H](OC(C)=O)c1ccc(CO)o1)c1cnc2ccccc2c1`, the composite z-score came to 0.251 in assay [1]; 1.45 in assay [5]; 0.0173 in assay [6]; 1.21 in assay [7]; 1.42 in [8]; 2.15 in assay [9]. The same compound gave a composite z-score in assay [11] of -0.145. In addition, the z-score in assay [2] was -0.461 (inactive); in assay [3], 0.844 (inactive); in assay [4], -1.08 (inactive); in [10] it was 1.23 (inactive); in assay [12], 3.78 (inactive); in assay [13] it was -1.35 (inactive). The z-score in [14] is -0.148 (inactive); in assay [15], -2.05 (inactive); in assay [16] it was -0.198; in assay [17], 2.33 (inactive); in [18], 0.615 (inactive); in [19] it was 0.915. Further, the z-score in assay [20] was 0.283.
